Bioassay records from PubChem.
LDHA block: LDHA (human) enzyme inhibition | activity change, % (values are at about 110 or 230 µM) | 480,000 tested, 0.15% active | purified LDHA, NADH/diaphorase-resazurin fluorescence; active compounds read low | P00338 | AID 1347041; in the data active = activity change below about -30%; inconclusive = mostly about -25% to -30%;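 note: plate controls were DMSO wells for no effect and wells without enzyme for full effect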
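Enzyme activity of human lactate dehydrogenase 5 (2 nM; 0.06 mM NADH, 0.2 mM pyruvate, 5 min, RT) is measured via a resazurin/diaphorase fluorescence readout of residual NADH.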
D2 antagonist: D2 dopamine receptor (human) antagonism; inhibition, % at 10 µM; 340,000 tested, 2% active; HEK293 TREx D2 cells, calcium flux, dopamine EC80; in the data active = inhibition above about 30%; inactive = below that, where a call was filed; note: 0% is about no effect
Target sequence (P14416 whole entry, looked up): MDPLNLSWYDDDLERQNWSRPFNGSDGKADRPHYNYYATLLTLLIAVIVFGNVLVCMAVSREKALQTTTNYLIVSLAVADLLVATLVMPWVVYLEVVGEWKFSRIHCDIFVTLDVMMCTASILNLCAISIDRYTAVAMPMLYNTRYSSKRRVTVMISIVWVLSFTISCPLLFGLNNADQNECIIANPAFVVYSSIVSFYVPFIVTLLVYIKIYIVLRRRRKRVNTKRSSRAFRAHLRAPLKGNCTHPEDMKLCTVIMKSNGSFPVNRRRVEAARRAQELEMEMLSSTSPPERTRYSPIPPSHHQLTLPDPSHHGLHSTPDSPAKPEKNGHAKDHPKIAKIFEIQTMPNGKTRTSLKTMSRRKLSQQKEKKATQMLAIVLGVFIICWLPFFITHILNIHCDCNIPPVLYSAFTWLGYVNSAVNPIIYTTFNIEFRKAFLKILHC
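Tetracycline-induced HEK293 T-REx cells expressing D2 force-coupled to calcium signalling were dye-loaded, exposed to compound for 180 s, then challenged with an EC80 of dopamine; calcium flux was followed kinetically for a further 180 s.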
D2 PAM-1: positive allosteric modulators of human D2 dopamine receptor | P14416 | DiscoveRx D2 beta-arrestin cells, luminescence, 90 min; 100% = 57 uM dopamine signal | potentiation, % (test concentration not listed) | 360,000 tested, 0.23% active; in the data active = potentiation above about 50%; inconclusive = mostly about 30% to 49%
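PathHunter D2 cells, attached overnight at 37 deg C, received compound in DMSO plus dopamine at EC20 (50 nM final) for 90 min at 37 deg C. Beta-arrestin recruitment was read as luminescence after 1 h with detection reagent at ambient temperature.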
D2 ag-1: activates the human D2 dopamine receptor | P14416 | HEK293 T-REx D2 cells, calcium flux agonist mode | activation, % at 2 µM | 340,000 tested, 0.53% active | AID 485358;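 active = activation over 3 SD above normal in the single-dose calcium agonist read, cut at about 30% in these data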; note: 0% is about no effect
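Tetracycline-induced HEK293 T-REx cells with force-coupled D2 receptor, plated overnight at 30 C, loaded with no-wash calcium dye. After a 10 s baseline, compound was pin-added and calcium flux read kinetically for 180 s; calcium rises flagged agonists.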
D2 ag-2: agonists of human D2 dopamine receptor (beta-arrestin); DiscoveRx PathHunter D2 beta-arrestin, luminescence, 90 min; 100% = 57 uM dopamine signal; 360,000 tested, 0.084% active; activation, % (test concentration not listed); P14416; in the data active = activation above about 40%; inconclusive = between about 15% and that limit
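Agonist mode: compounds alone added to overnight-plated D2 PathHunter cells for 90 min at 37 C, with 57 uM final dopamine (EC100) defining full response. Beta-arrestin recruitment detected by chemiluminescent reagent, read after 1 h at ambient temperature.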
D2 PAM-2: positive allosteric modulators of human D2 dopamine receptor; P14416; HEK293 T-REx D2, calcium flux, EC20 dopamine potentiation; potentiation, % at 10 µM; 340,000 tested, 0.34% active; AID 485347;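 active = potentiation over 3 SD above the plate norm, cut at about 30% in these data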; note: 0% is about no effect
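Cells plated with tetracycline inducer and held overnight at 30 C; calcium dye loaded 30–90 min at room temperature; baseline taken, compound added and read 180 s; EC20 dopamine then added and read 180 s.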
The depositor's hits bear a star; ? = inconclusive; · = no result shown. Compounds with a hit are over-represented: about 2.1% of the library has one in this group of screens.

SMILES	LDHA block	D2 antagonist	D2 PAM-1	D2 ag-1	D2 ag-2	D2 PAM-2
CN(C)C=NC(=O)c1cc(C(=O)c2ccccc2)c[nH]1	-5	33*	-1	0	-2	0
Cc1cc(C(=O)Cn2nc(C(=O)O)c3ccccc3c2=O)c(C)n1-c1ccc(OC(F)F)cc1	1	-14	0	-1	-4	36*
CCC(=O)c1ccccc1OCCN1CCN(Cc2ccccc2)CC1	-34*	110*	-7	-1	-7	-26
CNC(=O)NC(=O)CNc1ccccc1N(C)Cc1ccccc1	9	·	·	·	·	·
O=C(CCNC(=O)c1ccc([N+](=O)[O-])cc1)NC1CCCc2ccccc21 (stereo not given)	-2	32*	4	0	0	-21
CCN(CC(=O)NC)S(=O)(=O)c1ccc(C)cc1	-4	-1	-1	0	2	4
COc1ccc(N2CCN(CCOc3ccc4c(C)cc(=O)oc4c3)CC2)cc1	0	72*	-42	1	-1	-34
C/C(=N\NC(=O)c1nnn(-c2nonc2N)c1-c1cccs1)c1ccc(C)cc1	1	11	1	8	-9	7
Oc1ccc(-c2ccccc2)cc1CN1CCCCCC1	-1	69*	-24	-1	-2	-21
CCN1CCN(CC(O)COc2cccc(OC)c2)CC1 (stereo not given)	-7	2	-12	0	0	5
COc1ccc(C=O)cc1CSc1ccccn1	-3	-4	-5	-1	5	0
N#C/C(=C\c1ccc(O)c(O)c1)C(=O)c1ccc(O)c(O)c1	-90*	13	5	-1	-4	8
C=CCNC(=O)Nc1cc(Cl)ccc1OC	-1	38*	-9	1	-4	-13
CN(CC(=O)Nc1ccccc1Cl)CC(=O)N(CCC#N)c1ccccc1	1	·	·	·	·	·
OC(COc1cc(Cl)c(Cl)cc1Cl)CN1CCN(c2ncccn2)CC1 (stereo not given)	-5	37*	-31	26	11	-22
CC(C)(C)n1nnnc1C(c1ccccn1)N1CCN(C(c2ccccc2)c2ccccc2)CC1 (stereo not given)	-1	-1	-18	0	3	-14
COCCn1c(CCC(=O)O)ccc1-c1cccs1	6	0	2	0	-4	1
COCCCNc1nc(-c2ccccc2O)nc2ccccc12	7	·	·	·	·	·
Cc1cccc(C)c1OCC(=O)NNC(=O)CCNC(=O)c1ccc(Br)cc1	-3	-3	64*	0	-5	0
Cc1cc(C)nc(NC(c2cccs2)c2c(NC(=O)c3ccco3)sc(C)c2C)n1 (stereo not given)	8	·	·	·	·	·
C=CCN1CCc2c(cc(O)c(O)c2Br)[C@@H](c2ccccc2)C1	-1	·	66*	·	59*	·
COCc1c(C(=O)NCC(c2ccco2)N2CCCC2)sc2cccc(F)c12 (stereo not given)	0	·	·	·	·	·
Cc1cc(=O)[nH]c(NN=C2CCC(C(C)(C)C)CC2)n1 (stereo not given)	2	2	-9	1	-2	32*
Fc1cccc(NC(=S)NCCc2ccccc2)c1	-14	-8	-6	-1	-1	-22
CC(=O)Nc1nc2c(C)cc(NC(=O)Nc3ccccc3)cc2s1	-9	·	·	·	·	·
SMILES	LDHA block	D2 antagonist	D2 PAM-1	D2 ag-1	D2 ag-2	D2 PAM-2
CCOC(=O)c1c(C)oc2c1c(C=NCCO)c(O)c1ccccc12	21	-25	20	3	8	12
CCc1cc(=O)oc2cc(OC(C)C(=O)Nc3ccccc3F)ccc12 (stereo not given)	-13	·	·	·	·	·
O=C(CCn1c(=O)sc2ccccc21)NCc1cccs1	-15	32*	-14	-1	-1	-6
CCCCNC1=CC(=O)C(=O)c2ccccc21	-17	3	-8	1	51*	9
Cc1cc(C)cc(-c2nnc(SCC(=O)Nc3cc(C)on3)o2)c1	-7	36*	-11	0	0	8
Cc1cc(C)cc(NC(=O)c2cc3ccccc3oc2=O)c1	13	·	·	·	·	·
O=C(Nc1ccc(C(=O)NCCCN2CCCCC2)cc1)C1=CSCCO1	-1	·	-10	·	2	·
CCNC(=O)NC(=O)COC(=O)c1cc(-c2ccc(C)o2)nc2ccccc12	18	·	·	·	·	·
O=S1(=O)CCOC[C@H](c2ccccc2)N1Cc1ccccc1	-1	30*	-5	0	-1	-9
OC1(c2cccc(F)c2)CCN(Cc2ccncc2)CC1	-3	56*	-41	0	-3	-22
CCN(c1ccc(OC)cc1)S(=O)(=O)c1nnc(NC(=O)COc2ccccc2)s1	-6	-9	-6	0	5	37*
CC(=O)Nc1ccc(C(=O)Nc2ccc(S(=O)(=O)N3CCOCC3)cc2)cc1	-2	-6	1	1	4	3
COC(=O)c1cccc(NCc2ccc(C(F)(F)F)cc2)c1	7	·	·	·	·	·
O=C(COC(=O)c1ccc(F)cc1F)Nc1ccc2[nH]c(=O)[nH]c2c1	9	-12	-2	0	-1	16
COC(=O)C1Sc2[nH]c(=O)sc2C(c2ccc(Cl)cc2)C1C(=O)OC (stereo not given)	-6	38*	-2	-1	-3	5
Cn1c(=O)c2ccccc2n(Cc2ccccc2Cl)c1=O	1	34*	2	-1	1	7
CCc1cc(=O)oc2cc(C)cc(OC(C)C(=O)NC3CCN(Cc4ccccc4)CC3)c12 (stereo not given)	-1	6	-42	0	-6	-19
CCOc1cc(C)nc(N2CCN(C3CCCCC3)CC2)n1	6	40*	-18	1	-1	7
C/C=C/C=C/C(=O)NC1CCCc2ccccc21 (stereo not given)	9	·	·	·	·	·
CCC(=O)c1ccc(OCC(=O)NCCCN2CCOCC2)cc1	-7	·	3	·	-5	·
O=C(COC(=O)c1cc[n+]([O-])cc1)NCCc1ccc(Cl)cc1Cl	0	34*	0	1	-14	-1
Cc1ccc(CN2CCN(/N=C/c3cccs3)CC2)cc1	-5	34*	-30	-1	-1	-25
Cc1cc(=O)oc2ccc(OCC(=O)NCc3ccco3)cc12	0	-11	-12	0	-3	-3
Cc1ccccc1CN(C)CCc1ccccn1	-32*	-10	-5	0	-7	-5
Cn1cccc1-c1cc(C(=O)N/N=C/c2ccc(F)cc2)[nH]n1	-6	61*	-23	-3	-2	·
CCCc1ccc(OCc2ccc(C(=O)N3CCSCC3)o2)cc1	-2	39*	-6	-1	8	6
